Laboratory results published in PubChem BioAssay (Tox21).
Records with an inconclusive call do not appear. The source made the active and inactive calls. Unless noted, calls follow the shape of the full dose curve.

Columns and labels:
[1] = target: KiSS-1 receptor (Homo sapiens) (UniProt Q969F8); experiment: Human kisspeptin (KISS1R) small molecule agonists, calcium flux assay in KISS1R-HEK293 cells (AID 1920064; active = well fitted activation curve with a large enough effect in the repeat runs)
Chain of KiSS-1 receptor (Homo sapiens) (Q969F8 whole entry, looked up): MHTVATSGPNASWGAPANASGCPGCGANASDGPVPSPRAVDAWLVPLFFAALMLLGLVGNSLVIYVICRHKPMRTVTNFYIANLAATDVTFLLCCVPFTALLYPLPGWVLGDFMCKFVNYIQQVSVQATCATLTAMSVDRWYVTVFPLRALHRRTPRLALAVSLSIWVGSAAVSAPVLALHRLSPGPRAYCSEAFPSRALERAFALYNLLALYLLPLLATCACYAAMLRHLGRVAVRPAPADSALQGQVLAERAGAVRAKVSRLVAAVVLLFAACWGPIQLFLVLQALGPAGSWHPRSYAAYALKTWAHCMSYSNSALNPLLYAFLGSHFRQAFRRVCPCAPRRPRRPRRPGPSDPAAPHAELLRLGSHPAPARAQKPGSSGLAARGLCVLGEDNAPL
How it was run: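 After overnight (18 h) culture at 37 C/5% CO2, human KISS1R-HEK293 cells received calcium dye for 1 h, then test compound; emission at 540 nm (excitation 480 nm) was tracked for 3 min.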

[2] = G protein-coupled receptor (GPCR) small molecule agonists, calcium flux assay: HEK293 wild type cell line counter screen (AID 1920065)
How it was run: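 Following 18 h incubation at 37 C/5% CO2, plates got calcium dye for 1 h; compounds, ATP or DMSO were then pinned in and fluorescence followed kinetically (480/540 nm).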

[3] = p53 small molecule agonists, cell-based qHTS assay with human liver microsomes: qHTS cell viability counter screen (AID 1963579); also: nearly all actives have a fitted effect of over 45% in size
How it was run: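 In this multiplexed counter screen, the reporter plates were subsequently treated with CellTiter-Glo so that cell viability, reflected by luminescence, could be recorded for p53RE-bla cells dosed 16 h with compounds under microsomal activation (HLM and NADPH).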

[4] = p53 small molecule agonists, cell-based qHTS assay with rat liver microsomes: qHTS cell viability counter screen (AID 1963580); also: nearly all actives have a fitted effect of over 45% in size
How it was run: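 After the beta-lactamase ratio was read, CellTiter-Glo was added to the same wells and luminescence measured at 30 min; cells had been treated 16 h at 37 C with compounds, rat liver microsomes and NADPH (0.5 mg/mL final each).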

[5] = p53 small molecule agonists, cell-based qHTS assay: qHTS cell viability counter screen (AID 1963581); also: nearly all actives have a fitted effect of over 45% in size; also: potency is read from the fitted curve at half-maximal effect
How it was run: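 qHTS counter screen: 16 h compound exposure at 37 C of p53RE-bla HCT-116 cells (4,000 per well, seeded 5 h prior), cell viability by ATP luminescence.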

[6] = target: 5-hydroxytryptamine receptor 2A (Homo sapiens) (UniProt P28223); experiment: 5-hydroxytryptamine receptor 2A (HTR2A) small molecule antagonists, cell-based qHTS assay (AID 1963586); also: nearly all actives have a fitted effect of over 45% in size
Chain of 5-hydroxytryptamine receptor 2A (Homo sapiens) (P28223 whole entry, looked up): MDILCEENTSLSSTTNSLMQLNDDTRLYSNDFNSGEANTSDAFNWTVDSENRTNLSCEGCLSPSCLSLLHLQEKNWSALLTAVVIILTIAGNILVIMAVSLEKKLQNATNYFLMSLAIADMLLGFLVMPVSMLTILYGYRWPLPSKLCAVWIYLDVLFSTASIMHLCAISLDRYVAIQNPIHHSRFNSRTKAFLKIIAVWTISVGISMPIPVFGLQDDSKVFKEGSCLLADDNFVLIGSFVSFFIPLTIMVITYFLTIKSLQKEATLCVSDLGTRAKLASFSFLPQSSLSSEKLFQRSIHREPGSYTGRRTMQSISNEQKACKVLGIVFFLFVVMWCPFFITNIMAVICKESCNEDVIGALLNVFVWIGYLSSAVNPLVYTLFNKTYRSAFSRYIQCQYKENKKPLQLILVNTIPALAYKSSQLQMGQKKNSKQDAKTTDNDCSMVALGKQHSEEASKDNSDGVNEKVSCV
How it was run: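 CHO cells stably expressing human HTR2A were plated for 18 h at 37 C, then loaded with calcium dye for 1 h. Compounds were preincubated 5 min at room temperature before DOI (4 nM solution) was added. Kinetic fluorescence was read for 3 min.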

[7] = target: 5-hydroxytryptamine receptor 2A (Homo sapiens) (UniProt P28223); experiment: 5-hydroxytryptamine receptor 2A (HTR2A) small molecule agonists, cell-based qHTS assay (AID 1963587); also: nearly all actives have a fitted effect of over 30% in size; also: potency is read from the fitted curve at half-maximal effect
How it was run: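 CHO cells stably expressing human HTR2A, plated 18 h, loaded with calcium dye 1 h at 37 C. Agonist mode: compounds added and intracellular calcium fluorescence recorded kinetically for 2 min at 1 sec intervals.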

[8] = target: Muscarinic acetylcholine receptor M1 (Homo sapiens) (UniProt P11229); experiment: Cholinergic receptor muscarinic 1 (CHRM1) small molecule antagonists, cell-based qHTS assay (AID 1963588); also: nearly all actives have a fitted effect of over 40% in size
Chain of Muscarinic acetylcholine receptor M1 (Homo sapiens) (P11229 whole entry, looked up): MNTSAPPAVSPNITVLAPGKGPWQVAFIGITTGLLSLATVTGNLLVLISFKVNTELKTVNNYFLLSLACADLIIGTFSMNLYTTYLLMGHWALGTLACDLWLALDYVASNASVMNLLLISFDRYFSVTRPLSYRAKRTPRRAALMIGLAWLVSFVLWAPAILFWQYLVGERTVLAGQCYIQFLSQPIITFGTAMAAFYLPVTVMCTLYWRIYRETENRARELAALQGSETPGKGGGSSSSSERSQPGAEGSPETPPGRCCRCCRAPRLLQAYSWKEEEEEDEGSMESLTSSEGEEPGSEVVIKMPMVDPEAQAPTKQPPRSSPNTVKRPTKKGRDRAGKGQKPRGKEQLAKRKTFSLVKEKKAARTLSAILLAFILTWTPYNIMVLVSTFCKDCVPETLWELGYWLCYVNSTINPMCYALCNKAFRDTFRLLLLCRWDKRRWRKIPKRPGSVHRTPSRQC
How it was run: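 Compounds were tested at 15 concentrations in three independent runs. Dye-loaded CHRM1-CHO cells were exposed 5 min at room temperature before stimulation by acetylcholine added at 50nM. Intracellular calcium was read kinetically on FDSS for 3 min.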

[9] = target: Muscarinic acetylcholine receptor M1 (Homo sapiens) (UniProt P11229); experiment: Cholinergic receptor muscarinic 1 (CHRM1) small molecule agonists, cell-based qHTS assay (AID 1963589); also: nearly all actives have a fitted effect of over 35% in size
How it was run: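 Kinetic fluorescence (1 s intervals) of calcium-sensitive dye in human M1 CHO cells after compound addition; cells pre-incubated 18 h at 37 C/5% CO2 and dye-loaded 1 h.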

[10] = cAMP Responsive Elements (CRE) small molecule agonists, cell-based qHTS assay (AID 1963590)
How it was run: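 Test agents in DMSO were incubated 3 h at 37 C/5% CO2 with CRE-bla HEK 293T cells seeded 18 h earlier; LiveBLAzer B/G FRET substrate was added and read after 2 h at room temperature.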

[11] = cAMP Responsive Elements (CRE) small molecule antagonists, cell-based qHTS assay (AID 1963591; active = well fitted inhibition curve with a large enough effect in the signal ratio in the repeat runs, not every such curve was filed as active; the % refers to the signal ratio)
How it was run: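 Reporter line CRE-bla HEK 293T in dialyzed-FBS DMEM; cells preincubated 18 h, treated 3 h with compound plus NKH477 (0.25 uM final); LiveBLAzer FRET, 2 h RT.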

[12] = target: D(2) dopamine receptor (Homo sapiens) (UniProt P14416); experiment: Dopamine D2 receptor (DRD2) small molecule antagonists, cell-based qHTS assay (AID 1963595; active = well fitted inhibition curve with a large enough effect in the signal ratio in the repeat runs, with a control signal flat; the % refers to the signal ratio)
Chain of D(2) dopamine receptor (Homo sapiens) (P14416 whole entry, looked up): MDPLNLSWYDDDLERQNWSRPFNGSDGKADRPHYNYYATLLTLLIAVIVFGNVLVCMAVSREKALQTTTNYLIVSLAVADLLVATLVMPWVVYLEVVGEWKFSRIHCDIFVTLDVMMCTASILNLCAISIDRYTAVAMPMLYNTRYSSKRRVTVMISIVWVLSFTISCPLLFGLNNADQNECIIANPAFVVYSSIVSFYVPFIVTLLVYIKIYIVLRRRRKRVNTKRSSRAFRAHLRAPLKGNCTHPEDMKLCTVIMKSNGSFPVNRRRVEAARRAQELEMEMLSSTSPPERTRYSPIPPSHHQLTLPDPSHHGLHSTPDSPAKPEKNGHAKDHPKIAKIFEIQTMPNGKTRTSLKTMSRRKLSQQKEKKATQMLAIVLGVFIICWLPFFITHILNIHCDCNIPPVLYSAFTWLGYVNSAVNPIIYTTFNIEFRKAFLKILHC
How it was run: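 Cells were plated and grown for 24 h at 37 °C. Ro20-1724 (0.1 mM final) went in first, then compound for 10 min. NKH477 (200 nM) with quinpirole (12 nM) followed for 30 min at RT, then HTRF detection reagents for 1 h.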

[13] = p53 small molecule agonists, cell-based qHTS assay with human liver microsomes (AID 1963577);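 also: p53 response element beta-lactamase reporter cells with liver microsomes plus NADPH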
How it was run: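 16 h, 37 C exposure of p53RE-bla cells to compounds with human liver microsomes and NADPH (0.5 mg/mL final each); detection via LiveBLAzer mixture, 2 h dark at room temperature.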

[14] = p53 small molecule agonists, cell-based qHTS assay with rat liver microsomes (AID 1963578)
How it was run: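 With rat liver microsomes and NADPH present (0.5 mg/mL final each), p53RE-bla cells are treated with compound for 16 h at 37 C. LiveBLAzer detection mixture is then applied for 2 h at room temperature in the dark.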

[15] = p53 small molecule agonists, cell-based qHTS assay (AID 1963582; active = well fitted activation curve with a large enough effect in the signal ratio in the repeat runs, not every such curve was filed as active; the % refers to the signal ratio)
How it was run: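 Measured: fluorescence from cleaved LiveBLAzer substrate. System: p53RE-bla cells, 16 h compound treatment at 37 C, 2 h substrate step at room temperature.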

[16] = target: Beta-2 adrenergic receptor (Homo sapiens) (UniProt P07550); experiment: Adrenergic beta2 receptor (ADRB2) small molecule antagonists, cell-based qHTS assay (AID 1963592); also: series mostly up to about 92 µM; nearly all actives have a fitted effect of over 50% in size
Chain of Beta-2 adrenergic receptor (Homo sapiens) (P07550 whole entry, looked up): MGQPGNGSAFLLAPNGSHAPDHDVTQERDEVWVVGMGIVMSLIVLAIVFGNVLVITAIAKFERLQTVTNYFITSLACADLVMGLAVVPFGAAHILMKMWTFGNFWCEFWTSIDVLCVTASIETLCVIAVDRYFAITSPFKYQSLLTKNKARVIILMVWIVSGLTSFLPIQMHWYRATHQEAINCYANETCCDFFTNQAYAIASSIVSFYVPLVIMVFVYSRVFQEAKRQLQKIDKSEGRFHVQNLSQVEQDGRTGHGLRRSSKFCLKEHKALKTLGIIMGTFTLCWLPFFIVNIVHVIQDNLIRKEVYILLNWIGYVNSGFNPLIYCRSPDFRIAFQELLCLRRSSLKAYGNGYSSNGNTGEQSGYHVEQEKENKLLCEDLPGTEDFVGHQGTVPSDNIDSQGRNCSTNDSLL
How it was run: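 Assay format: CHO-ADRB2 cells, 18-20hr seeding at 37C/5% CO2, then compound plus 1nM isoproterenol agonist mix for 0.5hr RT. Homogeneous time-resolved fluorescence cAMP detection after 1hr, expressed as 665/615 nm ratio.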

[17] = target: Beta-2 adrenergic receptor (Homo sapiens) (UniProt P07550); experiment: Adrenergic beta2 receptor (ADRB2) small molecule agonists, cell-based qHTS assay (AID 1963593);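 also: CHO cells stably overexpressing human ADRB2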
How it was run: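 CHO cells stably over-expressing ADRB2 were plated overnight at 37C, then dosed with compounds plus a stimulation mix containing 100uM IBMX and 25uM Ro-20-1724 for 0.5hr at room temperature. cAMP was measured by HTRF competition, 1hr.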

[18] = target: D(2) dopamine receptor (Homo sapiens) (UniProt P14416); experiment: Dopamine D2 receptor (DRD2) small molecule agonists, cell-based qHTS assay (AID 1963594); also: nearly all actives have a fitted effect of over 35% in size
How it was run: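 HEK293 cells stably expressing human DRD2, pre-treated with PDE inhibitor Ro20-1724 (0.1 mM final) and compound 10 min at room temperature, then stimulated with NKH477 (200nM […]) for 30 min. cAMP read by HTRF (665/620 nm).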

[19] = target: Gonadotropin-releasing hormone receptor (Homo sapiens) (UniProt P30968); experiment: Human gonadotropin-releasing hormone receptor (GnRHR) small molecule agonists, calcium flux assay in GnRHR-HEK293 cells (AID 1920063); also: nearly all actives have a fitted effect of over 35% in size
Chain of Gonadotropin-releasing hormone receptor (Homo sapiens) (P30968 whole entry, looked up): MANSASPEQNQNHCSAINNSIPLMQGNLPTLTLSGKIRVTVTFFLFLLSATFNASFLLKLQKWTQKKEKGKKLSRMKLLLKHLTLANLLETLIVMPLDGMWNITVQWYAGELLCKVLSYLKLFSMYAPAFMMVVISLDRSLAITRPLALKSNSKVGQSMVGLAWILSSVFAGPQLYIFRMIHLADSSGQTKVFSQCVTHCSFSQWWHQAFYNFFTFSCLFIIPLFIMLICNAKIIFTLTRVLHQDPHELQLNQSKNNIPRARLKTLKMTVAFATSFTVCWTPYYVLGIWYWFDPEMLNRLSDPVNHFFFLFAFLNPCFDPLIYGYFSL
How it was run: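 Stable human GnRHR HEK293 line. 18 h plating, then calcium dye for 1 h at 37 C. Agonist-mode compound addition from DMSO stocks; fluorescence monitored 3 min.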

Measured: Potency

O=[N+]([O-])[O-].[Tl+]
inactive: [1] | [2] | [3] | [4] | [5] | [6] | [7] | [8] | [9] | [10] | [11] | [12]

CNC(C)Cc1ccccc1OC (stereo not drawn)
active: [7] 0.848 µM
inactive: [1] | [2] | [13] | [14] | [3] | [4] | [5] | [15] | [8] | [9] | [10] | [11] | [16] | [17] | [18] | [12]

CCCCCCBr
inactive: [1] | [13] | [14] | [3] | [4] | [5] | [15] | [6] | [7] | [8] | [9] | [10] | [12]

Fc1ccc(C2(Cn3cncn3)OC2c2ccccc2Cl)cc1 (stereo not drawn)
inactive: [1] | [2] | [3] | [4] | [5] | [6] | [7] | [9] | [10] | [16] | [18] | [12]

Nc1ccc([N+](=O)[O-])cc1
active: [5] 8.39 µM
inactive: [1] | [2] | [13] | [14] | [8] | [9] | [16] | [12]

CCCC(C)C1(CC)C(=O)N=C(S)NC1=O (stereo not drawn)
inactive: [1] | [2] | [3] | [4] | [5] | [6] | [7] | [8] | [9] | [10] | [11] | [16] | [18] | [12]

CC(C)O.CC(C)O.OCCN(CCO)CCO.OCCN(CCO)CCO.[Ti]
inactive: [19] | [2] | [4] | [6] | [7] | [8] | [10] | [17] | [18] | [12]

CCCCOC(C)=O
inactive: [19] | [2] | [13] | [14] | [3] | [4] | [15] | [6] | [7] | [8] | [9] | [10] | [17] | [12]

CC(C)[C@@H](Nc1ccc(C(F)(F)F)cc1Cl)C(=O)OC(C#N)c1cccc(Oc2ccccc2)c1 (stereo partly drawn)
inactive: [1] | [2] | [13] | [14] | [3] | [4] | [5] | [15] | [6] | [7] | [8] | [9] | [11] | [16] | [17] | [18] | [12]
